Experimental data taken from PubChem BioAssay (NCI).
“And” between values parts separate entries of the source, which are not always exact repeats. Equal entries are not always repeated. The panel holds about 83,000 compounds, 20% with a hit somewhere; the sample as a whole holds those more often.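 48-hour exposure, single concentration, 96-well plates; percent growth endpoint where 0 means no net growth. Active: below 10.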 Unmarked numbers belong to inactive results. The source made the active and inactive calls. Starred links: 1 amine or outer side, 2 acyl side, 3 side chain; linkers in the order of their positions; H or OH if unused. Positions of bridges follow the written chain, without caps; N, C: chain ends. Non-standard residues stand in square brackets, D forms with d. Residues, ends and D or L forms follow the SMILES beside them. Chains are numbered I, II in the order given. Actinocin(9to1) = Cc1c2oc3c(C)ccc(C(=O)[*:1])c3nc-2c(C(=O)[*:2])c(N)c1=O; aThr = C[C@H](O)[C@H](N)C(=O)O; NMeV = CN[C@H](C(=O)O)C(C)C; Sar = CNCC(=O)O

What was measured:
Experiment in all cases: NCI-60 one-dose screen, 48 h (100 = growth as untreated, 0 = no growth, -100 = all killed)
MCF7 breast = tested on: MCF7 breast
HCT-116 colon = tested on: HCT-116 colon
HCC-2998 colon = tested on: HCC-2998 colon
KM12 colon = tested on: KM12 colon

Cc1c2oc3c(C)ccc(C(=O)N[C@@H]4C(=O)N[C@H](C(C)C)C(=O)N5CCC[C@H]5C(=O)N(C)CC(=O)N(C)[C@@H](C(C)C)C(=O)O[C@H]4C)c3nc-2c(C(=O)N[C@@H]2C(=O)N[C@H](C(C)C)C(=O)N3CCC[C@H]3C(=O)N(C)CC(=O)N(C)[C@@H](C(C)C)C(=O)O[C@H]2C)c(N)c1=O (I: [aThr][dV]P[Sar][NMeV] / II: [aThr][dV]P[Sar][NMeV]; ester I:1-I:C, II:1-II:C; linker I:N-II:N via Actinocin(9to1))
growth (MCF7 breast; 0.0025 µM): 12.2%
growth (HCT-116 colon; 0.0025 µM): 16%
growth (HCC-2998 colon; 0.0025 µM): 15.2%
growth (KM12 colon; 0.0025 µM): 47.3%

O=c1[nH]cc(F)c(=O)[nH]1
growth (MCF7 breast; 25 µM): 11.5%
growth (MCF7 breast; 50 µM): 18.2%
growth (HCT-116 colon; 25 µM): 17.8%
growth (HCT-116 colon; 50 µM): 28.3%
growth (HCC-2998 colon; 25 µM): -17.8% (active)
growth (HCC-2998 colon; 50 µM): 35.7%
growth (KM12 colon; 25 µM): 40.7%
growth (KM12 colon; 50 µM): 32%

COc1ccc2c(C)cc(N/N=C/c3sccc3C)nc2c1
growth (MCF7 breast; 100 µM): -73.1% (active) and -100% (active)

Cc1ccc2nc(N/N=C/c3ccc(C)s3)cc(C)c2c1
growth (MCF7 breast; 100 µM): -94% (active) and -100% (active)
